The source of these data is PubChem BioAssay (Tox21).

Several values for one entry are separate records, joined by “and”; a condition that tells them apart may be missing. Equal values may be shown once. Inconclusive results are not listed. Some structures have more than one record in an assay (separate samples or runs), and their calls can disagree. Activity calls are given as the source filed them. Unless noted, the call rests on the fitted dose curve.

In test [1] the target is Thyrotropin receptor (Homo sapiens) (UniProt P16473). Put plainly: qHTS assay to identify small molecule agonists of the thyroid stimulating hormone receptor (TSHR) signaling pathway (AID 1224843). Further: nearly all actives have a fitted effect of over 45% in size. Summed up:
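Agonist activity read as cAMP rise via d2/cryptate HTRF competition, 1 h room-temperature detection, in HEK293 cells expressing TSHR. Fifteen-point titrations, each run in triplicate, with a 30 min room-temperature incubation beforehand.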
Background: In qHTS, concentration-response curves come from the screen itself.

Test [2] can be described thus: qHTS assay to identify small molecule agonists of the hypoxia (HIF-1) signaling pathway - cell viability counter screen (AID 1224844). Further: nearly all actives have a fitted effect of over 50% in size. In a few lines: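 In this counter screen, HRE-bla ME-180 cell viability after 17 hrs of compound exposure at 37C was read by CellTiter-Glo luminescence, multiplexed with the beta-lactamase reporter measurement.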
The nature of test [3]: qHTS assay to identify small molecule agonists of H2AX (AID 1224845; active means well fitted activation curve with a large enough effect in the signal ratio in the repeat runs, not every such curve was filed as active; the % refers to the signal ratio). In a few lines: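 Phospho-H2AX Ser139 measured by HTRF (ex 320 nm; em 665 and 620 nm) after 24 hr antibody incubation. Compounds, 15 concentrations, 0.76% DMSO, were applied to CHO-K1 cells for 3hr at 37C before lysis.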
A short description of test [4]: qHTS assay to identify small molecule agonists of H2AX - cell viability counter screen (AID 1224847).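 Further: wild-type CHO-K1 cells; top concentration of the series differs between compounds; nearly all actives have a fitted effect of over 30% in size.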 Summed up: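 After overnight plating of 1000 CHO-K1 cells per well, a 15-concentration compound series was applied for 3 hr at 37C. Luminescence from CellTiter-Glo, read following 30 min at room temperature, reflected cell viability.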
Test [5] is described as follows: qHTS RealTime-Glo MT Cell Viability Assay in HepG2 cells - 24 hour (AID 1224867; active means well fitted curve in the direction sought with a large enough effect in the repeat runs; an effect the other way counts as inactive or inconclusive; further: nearly all actives have a fitted effect of over 50% in size). In a few lines:
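Cell number in HepG2 cultures estimated from NanoLuc luminescence generated by metabolic reduction of a prosubstrate by living cells. The homogeneous, nonlytic format allowed repeated reads at 0, 8, 16, 24, 32 and 40 h of compound exposure.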

Test [6] is described as follows: qHTS RealTime-Glo MT Cell Viability Assay in HEK293 cells - 32 hour (AID 1224868; active means well fitted curve in the direction sought with a large enough effect in the repeat runs; an effect the other way counts as inactive or inconclusive; further: nearly all actives have a fitted effect of over 50% in size; further: potency means the concentration at half of the fitted maximal effect). In a few lines:
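Homogeneous bioluminescent viability format in HEK293 cells (600 cells/well). Following 5 h at 37 C/5% CO2, 23 nL compound was pintooled; the signal was measured repeatedly during 40 h incubation.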

Test [7] is described as follows: qHTS assay to identify small molecule agonists of the hypoxia (HIF-1) signaling pathway (AID 1224846; active means well fitted activation curve with a large enough effect in the signal ratio in the repeat runs, not every such curve was filed as active; the % refers to the signal ratio). In a few lines:
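ME-180 HRE-bla reporter cells; compounds in DMSO, 17 h at 37C; read-out beta-lactamase via CCF4-AM FRET.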

Test [8] is described as follows: A CellTox Green Cytotoxicity Assay to monitor cytotoxicity in HEK293 cells - 0 hour (AID 1224869; active means well fitted curve in the direction sought with a large enough effect in the repeat runs; an effect the other way counts as inactive or inconclusive; further: nearly all actives have a fitted effect of over 50% in size). In a few lines:
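Real-time, in one plate: 600 HEK293 cells/well with dead-cell DNA dye, pinned compound after 5 h, 37 C incubation over 40 h; viable cells give no appreciable fluorescence.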

Test [9] in a line: qHTS assay to identify small molecule antagonists of the estrogen related receptor (ERR) signaling pathway from Tox21 library (AID 1224848; active means well fitted curve in the direction sought with a large enough effect in the repeat runs; an effect the other way counts as inactive or inconclusive; further: nearly all actives have a fitted effect of over 50% in size). In a few lines:
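Luciferase luminescence (ONE-Glo, 30 min room temperature) was the read-out. Cells of the NTP-supplied ERR line, 2,000 per well, were given 6 h at 37 C before compound addition in DMSO and 18 h exposure at 37 C.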

Test [10] can be described thus: qHTS assay to identify small molecule agonists of the estrogen related receptor (ERR) signaling pathway from Tox21 library (AID 1224849). Further: nearly all actives have a fitted effect of over 15% in size. In a few lines:
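Luciferase activity in ERR pathway reporter cells served as the agonist readout; exposure lasted 18 h at 37 C, with ONE-Glo detection after 30 min at room temperature.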

Sequence of Thyrotropin receptor (Homo sapiens) (P16473 whole entry, looked up): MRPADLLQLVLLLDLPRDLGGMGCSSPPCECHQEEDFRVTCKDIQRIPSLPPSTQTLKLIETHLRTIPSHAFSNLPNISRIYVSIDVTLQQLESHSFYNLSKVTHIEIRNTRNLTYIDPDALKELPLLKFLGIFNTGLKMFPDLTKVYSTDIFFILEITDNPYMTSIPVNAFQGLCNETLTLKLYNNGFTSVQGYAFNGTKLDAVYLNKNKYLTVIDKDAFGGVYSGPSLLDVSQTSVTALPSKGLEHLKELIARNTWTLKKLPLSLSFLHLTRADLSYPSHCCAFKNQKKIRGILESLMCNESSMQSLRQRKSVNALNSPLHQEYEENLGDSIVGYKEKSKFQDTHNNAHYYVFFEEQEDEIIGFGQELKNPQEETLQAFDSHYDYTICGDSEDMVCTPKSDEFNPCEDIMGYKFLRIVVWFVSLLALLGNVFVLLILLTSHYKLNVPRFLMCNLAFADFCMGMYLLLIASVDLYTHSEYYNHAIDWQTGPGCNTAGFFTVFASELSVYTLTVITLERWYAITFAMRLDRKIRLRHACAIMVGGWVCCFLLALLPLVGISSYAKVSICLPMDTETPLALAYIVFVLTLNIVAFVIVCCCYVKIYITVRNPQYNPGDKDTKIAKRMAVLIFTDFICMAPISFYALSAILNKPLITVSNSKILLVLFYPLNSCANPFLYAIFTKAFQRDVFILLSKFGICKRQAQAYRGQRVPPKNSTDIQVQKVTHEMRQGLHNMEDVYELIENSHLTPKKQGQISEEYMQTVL

In the case of `CN1C(=O)CC[C@H]1c1cccnc1`, the call in [1], in test [2], in test [3] and in test [4] was inactive. Besides, the Potency result in test [5] and in [6] was “inactive” throughout.
As to `CC(CCO)CC(C)(C)C` (stereo not given), the call in test [1], in test [2], in [3], in test [7], in test [4] and in test [8] was inactive. For the same compound, the Potency entry in test [6] was “inactive”.
In the case of `CC(C)OC(=O)COc1ccc(Cl)cc1Cl`, the outcome in [2], in [3], in test [7] and in test [4] was inactive. The Potency result in [5] and in [6] was “inactive” in each case.
`COc1ccc([N+](=O)[O-])cc1N`: the result in test [2], in [3], in test [7], in test [4] and in test [8] was inactive. In addition, the Potency entry in [5] and in [6] was “inactive” each time.
Consider `CCCCCCCC=O`, for which the call in test [2], in [3], in test [7], in [4] and in [8] was inactive. The Potency entry in [5] and in test [6] was “inactive” throughout.
As to `C=CCCCCCCCCC(=O)O`, the outcome in test [1], in [2], in [3], in test [7], in [4] and in [8] was inactive. Also, in [6], the Potency entry was “inactive”.
Consider `Cc1ccc(C(C)C)c(O)c1`, for which the result in test [2], in [3], in test [7], in [4], in test [9] and in test [10] was inactive. The Potency entry in test [5] and in test [6] was “inactive” each time.
As for `CC(C)CCCCCCCOC(=O)CCCCC(=O)OCCCCCCCC(C)C`, the result in test [1], in test [2], in [3], in test [7], in test [4] and in test [8] was inactive. Further, the Potency result in [6] is “inactive”.
Regarding `CN(C)CCOC(=O)COc1ccc(Cl)cc1`, the outcome in [1], in [2], in test [3], in test [4], in test [9] and in test [10] was inactive. Moreover, in test [8], the call was inactive. For the same compound, the Potency result in [5] and in test [6] was “inactive” throughout.
In the case of `CC(=O)OC1CC(C)OC(C)O1` (stereo not given), the call in test [2], in test [3], in test [7], in test [4], in test [9] and in [10] was inactive. Further, the Potency result in test [6] was “inactive”.
`Clc1ccccn1`: the compound was classed as inactive in test [1], in test [2], in test [3], in test [7], in [4] and in [8]. For the same compound, the Potency result in [6] was “inactive”.
Take `C[C@]12CCC(=O)C=C1CC[C@@H]1[C@@H]2[C@@H](O)C[C@@]2(C)[C@H]1CC[C@]2(O)C(=O)CO`: the compound was called inactive in test [1], in test [2], in [3], in test [4] and in test [8].
Consider `CN(C)c1ccc(Cc2ccc(N(C)C)cc2)cc1`, for which the compound was called inactive in [2], in test [3], in test [7] and in test [10]. Further, the Potency in test [6] is 22 µM (active) and 21.9 µM (active).
For the compound `O=C(O)c1ccc(C(=O)O)c(C(=O)O)c1`, the compound was called inactive in test [1], in [2], in test [3], in test [4], in test [9] and in test [10]. Moreover, the outcome in [8] was inactive. For the same compound, in test [6], the Potency result was “inactive”.
On to `COc1ccccc1OCC(O)CO` (stereo not given), for which the result in test [1], in [2], in test [3], in test [4] and in test [8] was inactive. The Potency entry in [5] and in test [6] was “inactive” throughout.
As for `CC(C)(Oc1ccc(CCNC(=O)c2ccc(Cl)cc2)cc1)C(=O)O`, the result in test [1], in test [2], in test [3], in test [4], in test [9] and in test [10] was inactive. Further, in [8], the outcome was inactive. Moreover, the Potency result in test [5] and in test [6] was “inactive” in each case.
On to `CN/C(=C\[N+](=O)[O-])NCCSCc1csc(CN(C)C)n1`, for which the call in [1], in [2], in [3], in test [4] and in test [8] was inactive. In addition, the Potency result in [5] and in test [6] was “inactive” throughout.
For `CCO[Si](CCC#N)(OCC)OCC`, the compound was classed as inactive in test [2], in test [3], in [7], in test [4] and in test [8]. Besides, the Potency entry in test [5] and in test [6] was “inactive” throughout.
In the case of `O=C1c2ccccc2CCc2ccccc21`, the result in [1], in test [2], in [7], in test [4], in test [9] and in test [10] was inactive. The result in [8] was inactive. The Potency result in [6] was “inactive”.
On to `CC1(C)S[C@@H]2[C@H](NC(=O)COc3ccccc3)C(=O)N2[C@H]1C(=O)O`, for which the outcome in [1], in test [2], in [3], in test [4], in test [9] and in test [10] was inactive. In [8], the compound was classed as inactive. The Potency result in test [6] is “inactive”.
On to `NCCN1CCNCC1`, for which the compound was called inactive in [1], in test [2], in test [3], in test [7], in test [4] and in test [8]. In addition, the Potency entry in test [6] was “inactive”.
As for `CC(C)(C#N)c1cc(Cn2cncn2)cc(C(C)(C)C#N)c1`, the compound was classed as inactive in test [2], in [3], in test [7], in test [4], in test [9] and in [10]. For the same compound, in test [8], the compound was classed as inactive. For the same compound, in [6], the Potency result was “inactive”.
In the case of `CNC(=S)N(C)C`, the outcome in [2], in [3], in test [7] and in test [4] was inactive. Besides, the Potency result in test [6] was “inactive and 11.6 µM (active)”.
With `CCCCOC(=O)c1ccc(N)cc1`, the call in [1], in test [2], in [3], in test [4] and in [8] was inactive. Besides, in [6], the Potency entry was “inactive”.
Turning to `O=c1[nH]cnc2[nH]ncc12`, the compound was classed as inactive in [2], in [3], in test [4] and in test [8]. In addition, the Potency result in test [5] and in test [6] was “inactive” each time.
Turning to `O=S(=O)(O)c1ccc(N=Nc2c(O)ccc3cc(S(=O)(=O)O)ccc23)cc1`, the result in [2], in test [7], in [4], in test [9], in test [10] and in [8] was inactive. Also, the Potency entry in test [6] is “inactive”.
`NCCNCCN`: the result in [2], in test [3], in test [7], in test [4], in test [9] and in test [10] was inactive. For the same compound, the call in test [8] was inactive. In test [6], the Potency entry was “inactive”.
Consider `CNC(=O)Oc1ccc2c(c1)[C@]1(C)CCN(C)[C@@H]1N2C`, for which the result in [1], in [2], in [3], in [4] and in test [8] was inactive. For the same compound, the Potency result in test [5] and in test [6] was “inactive” each time.
On to `CCOC(=O)c1ccc(N)cc1`, for which the result in test [1], in [2], in test [3], in [4] and in test [8] was inactive. Further, the Potency entry in test [5] and in [6] was “inactive” throughout.
Regarding `OC1C(O)C(O)C(O)C(O)C1O` (stereo not given), the compound was classed as inactive in test [1], in [2], in test [3], in [7], in [4] and in [8]. The Potency entry in test [6] is “inactive”.
With `CCCCCCCCCCCCCCCC(=O)OC(C)C`, the result in test [2], in test [3], in [7] and in test [4] was inactive. For the same compound, the Potency result in [6] is “inactive”.
